Screens from PubChem.
In the library only some 6.9% were active in any assay of this set; here they are far more common.
MCF10A rereplic – induces DNA re-replication in MCF 10a normal breast cells; MCF 10A DNA re-replication, Hoechst nuclear intensity, 48 h; Potency, µM (series often up to 46.1 µM), hits mostly activators; 350,000 compounds, 2.9% hits; also: nearly all actives have a fitted effect of over 50% in size
SW480 rereplic – inducers of DNA re-replication in SW480 colon cancer cells. SW480 DNA re-replication, Hoechst DNA content imaging, 48 h. Potency, µM (doses to about 46.1 µM), most hits filed as activators. 340,000 compounds, 1.8% hits; also: nearly all actives have a fitted effect of over 55% in size
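Per well, 250 cells were exposed to pinned compound for 48 hr. Nuclear DNA was visualised with Hoechst (40 min, 37 C) and total object intensity recorded by fluorescence scanning.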
IL-1B inflam inh – inflammasome signaling inhibition, IL-1 beta readout; THP-1 LPS/ATP IL-1B secretion, AlphaLISA, 16 h; hits give low values; activity change, % at 57.5 µM; 360,000 compounds, 4.7% hits; AID 743279; in the data active = activity change below about -50%; inconclusive = mostly about -30% to -49%
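Secreted IL-1B measured by AlphaLISA bead assay after 16 h compound exposure of THP-1 cells; compounds (final up to 57.5 uM) added 1 h before LPS (250 ng/mL) and ATP (1.25 mM) stimulation; lower signal means less secretion.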
Giardia killer – kills Giardia lamblia; 340,000 compounds, 0.15% hits; Giardia lamblia trophozoite viability; activity change, % at 7.66 µM, hits read low; AID 540267; in the data active = activity change below about -80%; inconclusive = between about -30% and that limit;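 also: parasites exposed to compound for two days anaerobically before the ATP read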
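ATP-content bioluminescence gauges trophozoite survival. Cells (100/well) receive compound and incubate anaerobically for 48 hrs at 37 deg C; detection reagent follows for 15-30 min at room temperature.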
Vif-APOBEC3F blk – Vif-A3F binding inhibition. HeLa A3F-eYFP + Vif (tagged APOBEC3F with the HIV-1 protein that degrades it), YFP fluorescence increase. Potency, µM (top dose mostly 46.1 µM). 390,000 compounds, 0.2% hits; also: nearly all actives have a fitted effect of over 65% in size
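Fluorescence increase (Ex 488/Em 500-530) after overnight compound treatment at 37 deg C flags inhibition of Vif-driven A3F-eYFP loss in stable HeLa A3F-eYFP/Vif cells seeded overnight beforehand.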
Vif-APOBEC3G blk – Vif-A3G binding inhibition; Potency, µM (doses to about 46.1 µM), most hits filed as inhibitors; 410,000 compounds, 0.076% hits; Q9HC16; HeLa A3G-eYFP + Vif (tagged APOBEC3G with the HIV-1 protein that degrades it), YFP fluorescence, overnight; AID 602310; also: nearly all actives have a fitted effect of over 60% in size
Target sequence (Q9HC16 whole entry, looked up): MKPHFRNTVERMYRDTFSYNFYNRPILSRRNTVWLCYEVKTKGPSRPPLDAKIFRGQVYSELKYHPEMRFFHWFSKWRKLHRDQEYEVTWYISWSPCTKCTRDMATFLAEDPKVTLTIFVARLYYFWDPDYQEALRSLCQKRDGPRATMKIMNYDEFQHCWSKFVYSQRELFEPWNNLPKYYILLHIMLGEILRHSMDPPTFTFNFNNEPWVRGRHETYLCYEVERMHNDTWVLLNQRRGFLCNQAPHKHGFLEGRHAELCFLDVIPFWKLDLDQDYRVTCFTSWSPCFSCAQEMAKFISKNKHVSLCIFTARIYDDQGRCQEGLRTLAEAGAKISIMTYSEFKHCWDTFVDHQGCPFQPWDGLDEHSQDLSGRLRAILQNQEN
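HeLa cells stably expressing Vif and C-terminally eYFP-tagged A3G, seeded overnight at 37 deg C, then exposed to compound by pintool overnight at 37 deg C. Rise in yellow fluorescence (Ex 488/Em 500-530, Acumen) marks blocked Vif-driven A3G degradation.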
Numbers stand for hits; – = inactive; ? = inconclusive; · = no result given; [ ] = remark or other dose. Unless noted, calls follow the shape of the dose curve; as a rule, active = well fitted curve in the direction sought with a large enough effect; inconclusive = small, poorly fitted or top-dose-only effect, or another doubt; inactive = no such curve, though single readings can be large; an effect the other way counts as inactive or inconclusive.

SMILES	MCF10A rereplic	SW480 rereplic	IL-1B inflam inh	Giardia killer	Vif-APOBEC3F blk	Vif-APOBEC3G blk
COc1ccc(/C=N/NC(=O)c2cc(-c3ccc4c(c3)OCO4)n[nH]2)cc1OC	–	–	?	–	–	–
C=Cc1ccc(CSc2nc(-c3ccc(C)cc3)nc3c2Cc2c(CO)cnc(C)c2O3)cc1	·	·	·	·	–	–
Cc1ccc(S(=O)(=O)CCC(=O)Nc2nnc(-c3cccs3)o2)cc1	?	?	-61	–	?	–
CCOC(=O)c1c(-c2ccccc2)oc2ccc(OCC)cc12	?	–	–	–	–	–
O=C(NC12CC3CC(CC(C3)C1)C2)c1ccc(-c2ccc(Br)cc2)o1	21µM	?	?	–	–	–
CCc1ccc(NS(=O)(=O)c2c(-c3ccccc3)csc2C(=O)OC)cc1	·	·	·	·	–	–
O=C(NCCSc1c(-c2ccc(Br)cc2)[nH]c2ccccc12)c1ccc(S(=O)(=O)N2CCOCC2)cc1	·	·	·	·	–	–
c1ccc(CN2CCN(c3nc4ccccc4s3)CC2)cc1	–	–	–	–	–	–
COc1cccc(NC(=O)c2nnn(Cc3cccc(C(F)(F)F)c3)c2N)c1	·	·	·	·	–	–
COc1ccc(Nc2nc(OC)nc(N3CCOCC3)n2)cc1	–	–	–	–	–	–
COc1ccccc1NC(=O)CCCCCN1C(=O)c2cccc([N+](=O)[O-])c2C1=O	0.92µM	–	–	–	–	–
O=C(Nc1nc(-c2ccccn2)cs1)c1ccc(F)c(S(=O)(=O)N2CCOCC2)c1	–	?	–	–	–	–
Cc1ccc2nc(-c3ccc(C)c(NC(=O)COc4ccccc4Cl)c3)oc2c1	·	·	·	·	·	–
COc1ccccc1C(=O)OCc1cc(=O)n2nc(C(C)C)sc2n1	·	·	·	·	–	–
Cc1ccc(NC(=O)c2cc3ccccn3n2)cc1F	·	·	·	·	–	–
COc1ccc(/C=C/c2ccc3ccccc3n2)c(OC)c1	·	·	·	·	·	–
O=C(COC(=O)c1ccccc1Cc1ccccc1)Nc1ccc(SC(F)F)cc1	26µM	?	-93	–	–	–
CCC(C)(C)n1nnnc1C(c1cccnc1)N1CCC(Cc2ccccc2)CC1 (centres undefined)	–	–	-65	–	–	–
Cc1cc(O)c(C(C)C)cc1Cl	–	–	·	·	·	·
CCN1CCN(C(=O)c2ccc(CSc3ccc(C)cc3)cc2)CC1	–	–	-54	–	–	–
CC1=C(C(=O)OCc2ccccc2)C(c2cccs2)N2C(=O)CCSC2=N1 (centres undefined)	–	–	-56.4	–	–	–
CCn1c(C)nc2cc(C(=O)N/N=C/c3cccc(OC)c3O)ccc21	?	1.6µM	–	–	–	–
Cc1ccc(COC(=O)c2[nH]c3c(c2C)C(=O)CC(c2ccc(Cl)cc2)C3)cc1 (centres undefined)	·	·	·	·	–	–
Cc1ccc(NC(=O)c2cc(C)n(-c3ccccc3)c2C)cc1	3.3µM	–	-83	?	–	–
CSCC[C@H](NC(=O)c1ccc(Cl)c([N+](=O)[O-])c1)c1nc2ccccc2[nH]1	?	–	-102	–	–	–
SMILES	MCF10A rereplic	SW480 rereplic	IL-1B inflam inh	Giardia killer	Vif-APOBEC3F blk	Vif-APOBEC3G blk
O=C(NCCCn1ccnc1)c1cn(-c2ccccc2)nc1-c1ccccc1	–	–	?	–	–	–
O=C1C(SCCO)=C(SCCO)C(=O)c2ccccc21	–	–	-54.4	–	?	?
CCOc1ccc(NC(=O)c2oc3ccccc3c2NC(=O)C(C)Oc2ccccc2)cc1 (centres undefined)	·	·	·	·	–	–
Nc1[nH]c(=O)nc2nnsc12	·	·	·	·	·	–
CN(C(=O)c1ccoc1)c1ccccc1I	·	·	·	–	·	–
Nc1[nH]c2cc([N+](=O)[O-])ccc2c1-c1ccccn1	?	?	–	–	10µM	?
Nc1ccccc1Nc1cccc(C(F)(F)F)c1	–	–	-157	–	–	–
O=C(CSC1=N/C(=C/c2ccc(Cl)c(Cl)c2)C(=O)N1c1ccccc1F)NC1CC1	14.6µM	?	–	–	–	–
Cc1c(NC(=O)c2ccc([N+](=O)[O-])o2)cccc1-c1nc2ncccc2o1	?	?	-103	-92	–	?
CN(C)S(=O)(=O)c1cccc(NC(=O)CSc2nncn2-c2ccccc2)c1	0.651µM	–	–	–	–	–
CCN1CCN(C(=S)Nc2ccc3nc(N4CCN(CC)CC4)cc(C)c3c2)CC1	?	?	?	–	–	–
CCOC(=O)C1(Cc2ccccc2)CCN(Cc2cn(CC(=O)OC)c3ccccc23)CC1	–	–	–	–	–	–
Cc1csc(C)[n+]1CCC1CCCCC1	·	·	·	·	·	–
O=C(COc1ccc(F)cc1)Nc1ccc(OCc2cc(=O)n3ccsc3n2)cc1	·	·	·	·	–	–
CC(=O)c1c(O)c(C)c(O)c2c1OC1=CC(=O)C(C(C)=O)C(=O)[C@@]12C (some centres undefined)	3.66µM	–	–	–	?	–
CCN(CC)S(=O)(=O)c1c(OC)cc(C)c(Cl)c1C	–	1.16µM	–	–	–	–
Cc1[nH]n(-c2ccccc2)c(=O)c1/C=N/N1C(=O)c2ccc3c4c(ccc(c24)C1=O)CC3	–	?	-87.8	–	–	–
COc1ccc2oc(=O)c(-c3nnc(NCc4ccco4)s3)cc2c1	7.31µM	8.91µM	–	–	?	–
COc1ccccc1-c1nnc(NC(=O)CCS(=O)(=O)c2ccccc2)o1	?	?	-81	–	–	?
COC(=O)c1cc(=O)n(CCc2ccc(OC)c(OC)c2)c(=Nc2ccc(F)c(Cl)c2)s1	3.26µM	–	-104.2	–	?	?
Cc1ccc(-c2csc(/C(C#N)=C(\O)CCl)n2)cc1	16µM	–	-73	–	–	–
Cc1ccc(S(=O)(=O)NCCc2cn3ccsc3n2)c(C)c1	·	·	·	·	–	–
Cc1cnc([N+](=O)[O-])n1CCOC(=O)NC(=O)c1ccc(F)cc1	–	–	–	?	–	–
COC(=O)c1ccccc1N=Nc1c(N)n[nH]c1N	–	–	-60	–	–	–
O=C(CO/N=C/c1ccc(OC(F)F)cc1)NC1CCCCCC1	–	–	-56.5	–	–	–
SMILES	MCF10A rereplic	SW480 rereplic	IL-1B inflam inh	Giardia killer	Vif-APOBEC3F blk	Vif-APOBEC3G blk
N#CC1=C(N)Oc2cc3ccccc3cc2C1c1cccnc1 (centres undefined)	7.1µM	18µM	–	–	–	?
O=C(NCCc1ccccc1)c1cnc(Cl)c(Cl)c1	–	–	-87	–	–	–
COc1ccc(-c2[nH]c3ccccc3c2SCCNC(=O)c2ccc(S(=O)(=O)N(C)C)cc2)cc1	·	·	·	·	–	–
O=C1CCN(CCc2ccccc2)CCN1C(CSc1ccc(Br)cc1)Cc1ccccc1 (centres undefined)	·	·	·	–	·	–
O=C(NCc1ccccn1)C1CCCN(S(=O)(=O)c2cc(Cl)ccc2Cl)C1 (centres undefined)	0.73µM	?	-104	-83	–	–
Cc1ccc(S(=O)(=O)CCC(=O)Nc2nnc(-c3ccco3)o2)cc1	?	?	–	–	–	–
Cc1ccc(Oc2nc(CN3CCOCC3)nc3sc4c(c23)CCC(C)C4)cc1 (centres undefined)	?	–	-57.3	–	–	–
